What all share (set-up): scale not given: direction of the effect not stated beside the values
Assay [1] concerns the target Protein translocase subunit SecA (Escherichia coli (strain K12)) (UniProt P10408). The experiment in a line: Assay to Identify E. coli SecA ATPase Inhibitors. Format: functional. The note with it: 30 µM.
Assay [2] has as its target T1, Ubiquitin-activating enzyme e1, putative (Leishmania donovani (strain BPK282A1)) (UniProt E9BSI1).
T1 sequence (whole entry): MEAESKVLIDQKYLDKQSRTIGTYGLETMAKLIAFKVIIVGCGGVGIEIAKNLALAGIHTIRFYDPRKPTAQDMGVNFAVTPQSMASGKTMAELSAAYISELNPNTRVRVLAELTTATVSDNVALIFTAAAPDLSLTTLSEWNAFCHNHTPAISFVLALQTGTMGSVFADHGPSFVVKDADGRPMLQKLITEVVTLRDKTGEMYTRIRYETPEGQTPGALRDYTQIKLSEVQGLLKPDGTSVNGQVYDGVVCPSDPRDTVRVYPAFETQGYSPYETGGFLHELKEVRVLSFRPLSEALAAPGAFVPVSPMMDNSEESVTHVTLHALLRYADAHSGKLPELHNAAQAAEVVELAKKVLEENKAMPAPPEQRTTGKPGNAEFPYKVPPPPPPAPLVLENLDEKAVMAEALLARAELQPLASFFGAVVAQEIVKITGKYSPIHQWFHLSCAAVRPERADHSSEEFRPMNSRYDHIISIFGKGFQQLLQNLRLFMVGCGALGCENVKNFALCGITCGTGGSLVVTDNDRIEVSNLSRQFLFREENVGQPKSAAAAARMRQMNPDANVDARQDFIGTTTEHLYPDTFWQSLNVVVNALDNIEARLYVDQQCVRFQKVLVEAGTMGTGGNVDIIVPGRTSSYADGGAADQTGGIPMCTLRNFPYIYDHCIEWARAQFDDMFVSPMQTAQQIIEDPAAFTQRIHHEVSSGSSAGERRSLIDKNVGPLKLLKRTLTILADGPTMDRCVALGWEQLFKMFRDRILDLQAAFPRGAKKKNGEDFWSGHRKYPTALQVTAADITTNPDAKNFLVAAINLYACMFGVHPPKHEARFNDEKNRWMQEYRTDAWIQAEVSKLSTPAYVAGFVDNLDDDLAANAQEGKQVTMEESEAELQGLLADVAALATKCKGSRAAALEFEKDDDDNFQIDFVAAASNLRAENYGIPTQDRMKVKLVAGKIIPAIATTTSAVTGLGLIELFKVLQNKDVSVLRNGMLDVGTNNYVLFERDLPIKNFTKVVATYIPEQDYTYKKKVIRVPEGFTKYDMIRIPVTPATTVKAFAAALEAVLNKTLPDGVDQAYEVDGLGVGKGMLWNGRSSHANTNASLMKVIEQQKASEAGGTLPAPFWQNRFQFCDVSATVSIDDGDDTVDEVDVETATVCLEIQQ
The assay can be described thus: Leishmania donovani Ubiquitin Activating Enzyme (LdE1). Conditions: 30 µM. The format is functional.

Assay [3] deals with AMP-activated protein kinase, AMPK (Homo sapiens) (UniProt P54646+O43741+P54619+Q9UGJ0+Q9Y478+Q13131+Q9UGI9). The experiment in a line: AMP-dependent Kinase enzyme assay. An in vitro enzyme assay that detects ADP turnover that is directly proportional to AMPK activity. This uses naive AMPK that is activated during the assay with MK-8722. Format: functional. Conditions: 30 µM.

Assay [4] deals with Sialic acid-binding Ig-like lectin 9 (Homo sapiens) (UniProt Q9Y336). The experiment in a line: Hs-Siglec9 ALPHAscreen SOP 20170721. The note with it: 10 µM.
Chain of Sialic acid-binding Ig-like lectin 9 (Homo sapiens) (Q9Y336 whole entry): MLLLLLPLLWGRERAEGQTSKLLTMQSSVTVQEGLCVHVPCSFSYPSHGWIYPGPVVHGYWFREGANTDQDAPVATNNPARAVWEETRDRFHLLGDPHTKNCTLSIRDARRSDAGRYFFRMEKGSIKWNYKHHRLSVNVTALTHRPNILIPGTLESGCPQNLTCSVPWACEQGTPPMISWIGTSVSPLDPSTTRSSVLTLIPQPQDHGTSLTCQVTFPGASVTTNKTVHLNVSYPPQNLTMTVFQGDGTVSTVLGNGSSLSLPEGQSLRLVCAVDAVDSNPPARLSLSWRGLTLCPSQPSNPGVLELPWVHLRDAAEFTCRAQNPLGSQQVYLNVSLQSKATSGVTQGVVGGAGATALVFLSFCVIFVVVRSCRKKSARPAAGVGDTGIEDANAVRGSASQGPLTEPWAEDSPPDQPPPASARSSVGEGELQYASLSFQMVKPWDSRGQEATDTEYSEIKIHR
For assay [5], the system named is Trypanosoma cruzi. The assay can be described thus: Trypanosoma cruzi phosphomannomutase and mannose-1-phosphate guanylyltransferase assay. The format is functional. The note with it: 10 µM.
In assay [6] the target is T2, Arginase-2, mitochondrial (Homo sapiens) (UniProt P78540).
T2 sequence (whole entry): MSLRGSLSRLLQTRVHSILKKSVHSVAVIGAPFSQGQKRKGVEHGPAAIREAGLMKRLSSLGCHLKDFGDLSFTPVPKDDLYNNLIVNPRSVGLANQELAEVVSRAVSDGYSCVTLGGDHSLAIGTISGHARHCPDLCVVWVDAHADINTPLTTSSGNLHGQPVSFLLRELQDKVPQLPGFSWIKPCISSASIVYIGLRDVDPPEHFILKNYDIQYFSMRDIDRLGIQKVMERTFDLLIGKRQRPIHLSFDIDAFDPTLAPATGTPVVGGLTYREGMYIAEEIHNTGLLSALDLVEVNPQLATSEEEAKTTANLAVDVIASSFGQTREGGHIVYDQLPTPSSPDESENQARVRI
The experiment in a line: in vitro enzyme assay to detect the production of urea directly proportional to the activity of Arginase II. Further: in the data most compounds retested in dose-response had high values. The format is functional. The note with it: 33.3 µM.

Assay [7] addresses T3, Proteasome subunit beta (Trypanosoma cruzi) (UniProt O96673).
T3 sequence (whole entry): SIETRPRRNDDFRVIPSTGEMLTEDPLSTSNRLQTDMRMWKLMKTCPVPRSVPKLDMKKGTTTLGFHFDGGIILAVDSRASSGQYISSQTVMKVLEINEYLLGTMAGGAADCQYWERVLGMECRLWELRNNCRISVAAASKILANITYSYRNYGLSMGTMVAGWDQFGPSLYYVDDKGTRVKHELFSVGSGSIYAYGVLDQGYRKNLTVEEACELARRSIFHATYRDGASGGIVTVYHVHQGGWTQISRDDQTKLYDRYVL
The assay can be described thus: Trypanosoma cruzi proteasome chymotrypsin-like activity (TcProtChymo) assay. Further: in the data most compounds retested in dose-response had high values. Format: functional. The note with it: 9.37 µM.

Assay [8] is filed under the species Homo sapiens. The assay can be described thus: To identify inhibition of the IFN signalling (Jak-Stat) pathway via expression of an eGFP reporter gene under the control of an IFN-stimulated response element (ISRE) containing MxA promoter. The format is functional. The note with it: 30 µM.
In assay [9] the target is T4, Tyrosyl-tRNA synthetase, putative (Trypanosoma cruzi (strain CL Brener)) (UniProt Q4DSP6).
T4 sequence (whole entry): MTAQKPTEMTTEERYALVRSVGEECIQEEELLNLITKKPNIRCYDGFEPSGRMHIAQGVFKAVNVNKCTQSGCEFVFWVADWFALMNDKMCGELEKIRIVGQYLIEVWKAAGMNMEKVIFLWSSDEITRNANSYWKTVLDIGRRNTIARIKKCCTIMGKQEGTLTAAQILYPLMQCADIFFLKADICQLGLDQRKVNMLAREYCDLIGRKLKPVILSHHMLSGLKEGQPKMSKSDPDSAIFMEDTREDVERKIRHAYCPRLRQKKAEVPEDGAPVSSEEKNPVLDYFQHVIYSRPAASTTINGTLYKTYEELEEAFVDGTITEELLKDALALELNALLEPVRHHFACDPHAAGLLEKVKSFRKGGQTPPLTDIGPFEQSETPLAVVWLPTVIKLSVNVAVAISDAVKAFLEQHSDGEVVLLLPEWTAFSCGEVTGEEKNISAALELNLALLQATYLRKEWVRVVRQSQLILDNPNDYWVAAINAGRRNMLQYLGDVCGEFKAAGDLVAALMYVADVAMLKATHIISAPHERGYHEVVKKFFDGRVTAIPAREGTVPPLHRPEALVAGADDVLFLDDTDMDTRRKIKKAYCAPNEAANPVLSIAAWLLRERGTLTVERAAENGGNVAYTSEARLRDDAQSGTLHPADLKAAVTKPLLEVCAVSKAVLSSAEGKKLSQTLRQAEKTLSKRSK
The assay can be described thus: Trypanosoma cruzi tyrosyl tRNA synthetase (TcYRS) _High Tyrosine SOP. Further: in the data most compounds retested in dose-response had high values. The format is functional. Conditions: 30 µM.

In assay [10] the target is T4, Tyrosyl-tRNA synthetase, putative (Trypanosoma cruzi (strain CL Brener)). The assay can be described thus: Trypanosoma cruzi tyrosyl tRNA synthetase (TcYRS) SOP. The format is functional. Conditions: 30 µM.
Assay [11] has as its target Chromo domain-containing protein 1 (Saccharomyces cerevisiae (strain ATCC 204508 / S288c) (Baker's yeast)) (UniProt P32657). The assay can be described thus: ScCHD-1 Enzyme Inhibition Assay. Further: in the data most compounds retested in dose-response had high values. The note with it: 30 µM. Format: functional.

Drawing on ChEMBL document CHEMBL3988442, “University of Dundee, Small-Polar-MMV Screening Library” (2021), this text covers Percent Effect for eight molecules.

Molecules are shown by their SMILES. For some of these results: Potency and affinity values are given separately.

Chain of Chromo domain-containing protein 1 (Saccharomyces cerevisiae (strain ATCC 204508 / S288c) (Baker's yeast)) (P32657 whole entry, the tested form may be a part): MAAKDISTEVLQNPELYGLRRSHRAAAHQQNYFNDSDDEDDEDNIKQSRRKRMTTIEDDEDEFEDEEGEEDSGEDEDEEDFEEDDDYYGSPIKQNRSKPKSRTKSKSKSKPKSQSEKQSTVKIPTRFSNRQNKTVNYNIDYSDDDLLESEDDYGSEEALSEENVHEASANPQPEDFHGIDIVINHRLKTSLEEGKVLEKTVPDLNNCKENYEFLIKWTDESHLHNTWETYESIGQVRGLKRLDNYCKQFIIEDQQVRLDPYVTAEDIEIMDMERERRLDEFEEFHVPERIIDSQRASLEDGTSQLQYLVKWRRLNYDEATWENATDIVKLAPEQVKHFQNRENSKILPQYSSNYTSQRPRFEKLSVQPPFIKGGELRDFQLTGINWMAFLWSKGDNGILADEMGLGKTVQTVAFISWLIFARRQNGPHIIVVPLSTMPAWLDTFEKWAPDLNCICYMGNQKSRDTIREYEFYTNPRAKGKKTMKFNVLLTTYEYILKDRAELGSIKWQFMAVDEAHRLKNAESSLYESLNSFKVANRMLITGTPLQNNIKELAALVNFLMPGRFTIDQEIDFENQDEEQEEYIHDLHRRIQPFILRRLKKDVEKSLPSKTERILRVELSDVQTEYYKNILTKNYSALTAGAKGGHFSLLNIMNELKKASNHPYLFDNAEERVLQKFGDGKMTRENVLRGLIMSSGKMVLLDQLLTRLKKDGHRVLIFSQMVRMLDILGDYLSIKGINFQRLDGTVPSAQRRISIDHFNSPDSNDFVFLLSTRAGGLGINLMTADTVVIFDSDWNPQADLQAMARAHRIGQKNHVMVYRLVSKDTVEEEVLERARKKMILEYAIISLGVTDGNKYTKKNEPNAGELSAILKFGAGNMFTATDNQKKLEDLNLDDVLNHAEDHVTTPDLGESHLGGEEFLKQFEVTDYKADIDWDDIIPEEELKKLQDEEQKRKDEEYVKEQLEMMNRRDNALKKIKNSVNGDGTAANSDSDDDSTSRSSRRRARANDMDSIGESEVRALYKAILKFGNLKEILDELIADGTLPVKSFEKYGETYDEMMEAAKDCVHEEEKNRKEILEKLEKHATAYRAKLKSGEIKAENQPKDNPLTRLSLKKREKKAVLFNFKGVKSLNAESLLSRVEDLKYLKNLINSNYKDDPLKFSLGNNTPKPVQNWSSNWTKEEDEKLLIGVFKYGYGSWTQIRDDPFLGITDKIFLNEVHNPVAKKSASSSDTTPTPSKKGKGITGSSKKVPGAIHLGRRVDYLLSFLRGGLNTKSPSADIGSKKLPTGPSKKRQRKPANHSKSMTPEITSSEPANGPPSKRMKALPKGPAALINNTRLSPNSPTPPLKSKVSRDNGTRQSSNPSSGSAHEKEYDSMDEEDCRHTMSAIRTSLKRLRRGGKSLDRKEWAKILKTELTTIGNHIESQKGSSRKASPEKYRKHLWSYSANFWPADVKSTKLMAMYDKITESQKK
Chain of Protein translocase subunit SecA (Escherichia coli (strain K12)) (P10408 whole entry): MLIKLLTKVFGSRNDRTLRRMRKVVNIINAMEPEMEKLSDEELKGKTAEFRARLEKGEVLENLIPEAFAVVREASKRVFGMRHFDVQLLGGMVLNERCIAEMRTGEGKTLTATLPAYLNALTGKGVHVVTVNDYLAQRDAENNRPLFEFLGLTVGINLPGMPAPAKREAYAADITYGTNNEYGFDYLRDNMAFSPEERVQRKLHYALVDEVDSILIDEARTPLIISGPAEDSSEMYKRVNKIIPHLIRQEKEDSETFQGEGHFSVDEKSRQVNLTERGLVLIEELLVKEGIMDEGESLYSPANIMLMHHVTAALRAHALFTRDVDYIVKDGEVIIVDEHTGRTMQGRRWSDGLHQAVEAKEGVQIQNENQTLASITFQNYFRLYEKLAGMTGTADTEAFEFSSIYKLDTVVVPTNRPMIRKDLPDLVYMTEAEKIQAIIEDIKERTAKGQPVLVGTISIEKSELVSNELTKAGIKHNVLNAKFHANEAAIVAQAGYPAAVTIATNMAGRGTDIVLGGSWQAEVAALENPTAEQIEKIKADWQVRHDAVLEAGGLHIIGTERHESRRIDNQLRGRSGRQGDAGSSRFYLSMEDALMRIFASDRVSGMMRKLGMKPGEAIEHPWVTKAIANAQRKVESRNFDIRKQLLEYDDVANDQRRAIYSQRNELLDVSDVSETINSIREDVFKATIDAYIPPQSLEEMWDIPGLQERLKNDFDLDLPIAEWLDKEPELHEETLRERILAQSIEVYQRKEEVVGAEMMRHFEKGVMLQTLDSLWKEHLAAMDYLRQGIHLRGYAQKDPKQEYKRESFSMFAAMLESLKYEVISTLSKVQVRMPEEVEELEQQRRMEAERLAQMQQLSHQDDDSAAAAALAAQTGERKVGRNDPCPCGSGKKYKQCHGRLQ

Take `CCCc1noc(CCC(=O)N2CCCC2c2noc(C3CC3)n2)n1` (stereo not drawn): the Percent Effect in [1] is -5.01%; in [2] it was 10.1%; in [3] it was 1.8%; in assay [4], 21.9%; in assay [5], -0.85%; in [6], 1.52%. The Percent Effect in assay [7] is -1.56%; in assay [8], 12%; in assay [9], 1.48%; in [10], 1.27%; in assay [11] it was -2.93%.
`CCO[C@@H]1CO[C@@]2(CCCN(Cc3scnc3C)C2)C1`: the Percent Effect in assay [1] was -2.88%; in [2], 0%; in [3], -3.01%; in assay [4] it was 9.05%; in assay [5] it was 7.14%; in assay [6], -5.19%. In addition, the Percent Effect in [7] was 9.85%; in assay [8] it was 3.99%; in assay [9], -4.17%; in [10], 3.7%; in assay [11] it was -0.793%.
As to `c1cc(CNCc2ccc3c(c2)CCO3)cc(N2CCOCC2)n1`, the Percent Effect is -6.07% in assay [1]; 5.41% in [2]; -3.9% in assay [3]; -3.3% in [4]; -3.03% in [5]; 0.744% in assay [6]. Besides, the Percent Effect in assay [7] is 6.27%; in assay [8] it was 2.63%; in assay [9], 2.15%; in assay [10] it was 6.17%; in assay [11], -4.71%.
Turning to `Cc1nccc(CNC(=O)NCCOc2ccc(F)c(F)c2)n1`, the Percent Effect was -4.87% in assay [1]; 0% in [2]; -0.557% in assay [3]; 27.5% in [4]; 4.25% in assay [5]; -1.43% in assay [6]. The Percent Effect in assay [7] is 14.8%; in assay [8], 8.46%; in [9] it was 4.76%; in assay [10] it was 9.76%; in assay [11] it was -9.47%.
Consider `O=C(c1ccco1)N1CCC2(CCOC2)C1` (stereo not drawn), for which the Percent Effect was -0.538% in [1]; 12% in assay [2]; -4.74% in [3]; -1.73% in [4]; -2.16% in assay [5]; 3.35% in assay [6]. Further, the Percent Effect in [7] was 20.1%; in [8], -9.81%; in [9], 1.06%; in assay [10], 7.69%; in assay [11], -7.58%.
On to `Cc1cc(N2CCN(Cc3ccc(C)o3)CC2)cc(C)n1`, for which the Percent Effect in [1] is -4.6%; in [2], 5.33%; in assay [3], -0.471%; in assay [4] it was 15%; in assay [5] it was 1.46%; in assay [6] it was 2.08%. Moreover, the Percent Effect was 20.2% in assay [7]; 2.05% in assay [8]; 8.2% in [9]; 16.1% in [10]; -6.19% in [11].
Regarding `Cc1ccc(C(=O)N2CCC3(CCN(C(=O)c4cccnc4)C3)CC2)o1`, the Percent Effect in [1] is -2.08%; in assay [2], 13.5%; in assay [3], 6.42%; in assay [4] it was -12.6%; in assay [5], -3.62%; in assay [6] it was 14.3%. The Percent Effect is 13.8% in [7]; -16.6% in assay [8]; 1.08% in assay [9]; 5.13% in assay [10]; -2.81% in assay [11].
In the case of `Cc1nn(C)c(C)c1CNC1CCOc2ccccc21` (stereo not drawn), the Percent Effect was -2.99% in assay [1]; 5.41% in [2]; -3.93% in [3]; -3.92% in [4]; -4.01% in assay [5]; -1.74% in assay [6]. The Percent Effect in assay [7] was 13.7%; in assay [8], 20%; in [9], 0%; in [10], 8.64%; in assay [11] it was -2.87%.
